In all, about 16,000 compounds went through this assay and about 2,600 (16%) were called active. Not shown: some 20% with an inconclusive outcome. Calls follow the shape of the dose curve; as a rule, active = well fitted curve in the direction sought with a large enough effect; inconclusive = small, poorly fitted or top-dose-only effect, or effect the other way; inactive = no such curve, though single readings can be large or run the other way. A selection follows.
These compounds were tested against Cytochrome P450 2D6 (Homo sapiens) (UniProt P10635) (assay: Cytochrome panel assay with activity outcomes). Conditions: recombinant CYP, pro-luciferin dealkylation, luminescence, p450-cyp2d6; series mostly up to 57.1 µM; activity, negative = inhibition: at the top concentration.
Chain of Cytochrome P450 2D6 (Homo sapiens) (P10635 whole entry, looked up): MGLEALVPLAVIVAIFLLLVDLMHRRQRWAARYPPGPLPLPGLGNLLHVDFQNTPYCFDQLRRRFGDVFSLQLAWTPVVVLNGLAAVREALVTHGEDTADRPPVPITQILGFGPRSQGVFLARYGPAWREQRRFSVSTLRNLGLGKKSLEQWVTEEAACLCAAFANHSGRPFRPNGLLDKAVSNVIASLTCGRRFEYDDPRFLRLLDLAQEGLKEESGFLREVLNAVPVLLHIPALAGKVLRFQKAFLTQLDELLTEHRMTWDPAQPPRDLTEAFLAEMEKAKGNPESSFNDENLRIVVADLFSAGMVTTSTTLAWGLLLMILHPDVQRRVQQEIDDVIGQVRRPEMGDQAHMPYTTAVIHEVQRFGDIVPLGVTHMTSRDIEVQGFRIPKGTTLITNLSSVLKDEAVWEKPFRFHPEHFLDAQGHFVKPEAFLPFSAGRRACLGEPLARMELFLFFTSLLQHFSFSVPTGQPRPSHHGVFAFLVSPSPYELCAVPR
For Cc1cc(NC(=O)CSc2n[nH]c(-c3cccs3)n2)no1, the “activity, negative = inhibition” value was -3.95% (inactive). With CCNc1ncc2nc(-c3ccc(F)cc3)c(=O)n(-c3ccccc3)c2n1 the AC50 was 0.1 µM (active). For Nc1[nH]n2c(=O)c3c(nc2c1N=Nc1ccccc1)CCCC3, the “activity, negative = inhibition” value was -21.7% (inactive). For CS(=O)(=O)c1ccc(Cn2c3c(c4cc(F)cc(F)c42)CCC[C@H]3CC(=O)O)cc1, the “activity, negative = inhibition” value was -11.8% (inactive). With CCC(C)NC(=O)c1c(C)cc(=O)oc1C (stereo not drawn) the “activity, negative = inhibition” value was 4.71% (inactive). In the case of Oc1[nH]c2ccccc2c1N=Nc1ccc(C(F)(F)F)cn1, the “activity, negative = inhibition” value was -2.34% (inactive). COC(=O)c1c(-c2cc(OC)c(OC)c(OC)c2)c2ccnc(OCc3ncccn3)c2c(=O)n1Cc1ccnc(C)c1 was tested, and the “activity, negative = inhibition” value was -3.6% (inactive). For Clc1ccc(N2CCCCCC2)nn1, the “activity, negative = inhibition” value was -3.2% (inactive). In the case of Cc1cc(C(F)F)n2nc(C(=O)Nc3cccnc3Cl)nc2n1, the “activity, negative = inhibition” value was -5.89% (inactive). In the case of CCn1c(=O)c2[nH]c(-c3ccccc3)nc2n(CC)c1=O, the “activity, negative = inhibition” value was 3.55% (inactive). COC(=O)N1CCC[C@@]2(CCN(C(=O)Nc3cccc(F)c3)C2)C1 was tested, and the AC50 was 10 µM (active). For Cc1ccc(N=Nc2c(N)n(-c3ccccc3)[nH]c2=O)cc1, the “activity, negative = inhibition” value was -7.5% (inactive). For NS(=O)(=O)c1cc2c(cc1Cl)N[C@@H](CC1CCCC1)NS2(=O)=O, the activity, negative = inhibition was -1.3% [at 25.6 µM] (inactive). In the case of COc1ccc2[nH]cc(CCNc3ccnc(-c4ccc(N(C)C)cc4)n3)c2c1, the AC50 was 10 µM (active). In the case of COc1ccc(NC(=O)C2CCN(C(=O)c3cccs3)CC2)c(OC)c1, the “activity, negative = inhibition” value was 16.9% (inactive). For CCOc1[nH]n(-c2ccccc2)c(=O)c1C=Nc1ccc(Cl)cc1, the “activity, negative = inhibition” value was -9.63% (inactive). For O=C(c1cnccn1)N1CCC2(CC1)CCN(c1ccccn1)CC2, the “activity, negative = inhibition” value was -5.17% (inactive). In the case of Cc1cc2nnc(SCCCCN3C(=O)c4ccccc4C3=O)n2c2ccccc12, the “activity, negative = inhibition” value was -11.6% (inactive). In the case of Nc1ncnc2c1ncn2C[C@@H](O)C(=O)O, the activity, negative = inhibition was 10.9% [at 11.4 µM] (inactive). In the case of FC(F)(F)c1nc2ccccc2nc1N/N=C/c1ccc(Cl)cc1, the AC50 was 0.631 µM (active). Cc1ccc(NC(=O)N/C=C/c2ccco2)cc1C was tested, and the “activity, negative = inhibition” value was -29.6% (inactive). For COc1ccc(-n2c(=O)c(-c3cn(C)c4ccccc34)nc3cncnc32)cc1, the “activity, negative = inhibition” value was -5.82% (inactive). In the case of COc1cc(/C=N/NC(N)=O)c(Br)cc1OCC(=O)Nc1ccccc1C, the “activity, negative = inhibition” value was -16.2% (inactive). With C[C@@H]1[C@H]2CC[C@@H]3[C@@H]4CC=C5C[C@@H](N(C)C)CC[C@]5(C)[C@@H]4CC[C@@]32CN1C the “activity, negative = inhibition” value was -2.4% [at 25.6 µM] (inactive). CCc1nc2cc(CC(=O)O)ccc2o1 was tested, and the “activity, negative = inhibition” value was 3.13% (inactive). In the case of C=CCOc1cccc(CNn2cn[nH]c2=S)c1, the “activity, negative = inhibition” value was 3.23% (inactive). For COCCn1c(=O)c(C)nc2cnc(N(C)C)nc21, the “activity, negative = inhibition” value was 4.47% (inactive). COc1cc(NC(=O)c2c(F)cccc2F)nc(OC)n1 was tested, and the “activity, negative = inhibition” value was 1.76% (inactive).
% is scaled to controls: 0 for no effect and ±100 for the full control effect.
